Data reported in PubChem BioAssay (NCI).
This is part of a sample that, as a whole, favours compounds with a hit. Of some 79,000 tested, about 15% had one in any assay. Activity calls are given as the source filed them. Cut-off read from the data, not from the text of the source: active = growth inhibition above about 70%; inactive = the rest.

Assay: NCI Yeast Anticancer Drug Screen. Data for the wt1 strain (AID 149);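 note: 0% = growth of vehicle-treated wt1 cultures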
Conditions: S. cerevisiae wt1 strain (SPY 50644) growth inhibition, hits give high values
Protocol: Growth inhibition of yeast strains with defined genetic alterations is measured as a screen for potential anti-cancer activity. Selected strains with alterations in DNA damage repair or cell cycle control were exposed to compounds and growth inhibition was measured relative to vehicle treated controls. The strain used in this assay is wt1

Measured: growth inhibition

CCN(CC)CC(O)C1CCC(c2ccccc2)CC1 (stereo not given)
inactive: at 1.2 µM 1% | at 3.7 µM 10% | at 11.0 µM 5% | at 33.0 µM 13% | at 100.0 µM 40%

Cc1c(-c2ccccc2)[nH]c2ccccc12
active: at 33.0 µM 92% | at 100.0 µM 98%
inactive: at 1.2 µM -21% | at 3.7 µM -12% | at 11.0 µM -23%

Cc1cccc(/C=N\NC(=S)N2CCCCC2)n1
inactive: at 1.2 µM -5%
active: at 3.7 µM 92% | at 11.0 µM 99% | at 33.0 µM 99% | at 100.0 µM 99%

NP1(Oc2ccc(F)cc2)=NP(N)(Oc2ccc(F)cc2)=NP(Oc2ccc(F)cc2)(Oc2ccc(F)cc2)=N1 (stereo not given)
inactive: at 1.2 µM -2% | at 3.7 µM 0% | at 11.0 µM 20% | at 33.0 µM 41% | at 100.0 µM 48%

CN(N=O)C(=O)N[C@@H](C=O)[C@@H](O)[C@H](O)[C@H](O)CO
inactive: at 1.2 µM 0% | at 3.7 µM -1% | at 11.0 µM 0% | at 33.0 µM -1% | at 100.0 µM 20%

C=C(CCCO)[C@@H]1CC[C@@](C)(O)[C@H]1C
inactive: at 1.2 µM -25% | at 3.7 µM -33% | at 11.0 µM -29% | at 33.0 µM -34% | at 100.0 µM -35%

COc1ccc(SCc2cc(OC)ccc2OC)cc1
inactive: at 1.2 µM -4% | at 3.7 µM -4% | at 11.0 µM -5% | at 33.0 µM -6% | at 100.0 µM -1%

O=c1[nH]cc(/C=N\Nc2ccccc2)c(=O)[nH]1
inactive: at 1.2 µM 3% | at 3.7 µM 6% | at 11.0 µM 37% | at 33.0 µM 57% | at 100.0 µM 49%
